Source: PubChem (National Center for Advancing Translational Sciences (NCATS))
VP16 counter = inhibits Gal4-VP16 luciferase reporter, ROR gamma counter-screen | Potency, µM (titrated, usually from 53.6 µM), for the others: at the top dose activity, negative = inhibition, usual class: inhibitors | Drosophila S2 Gal4-VP16 UAS-luciferase, luminescence, 20 h | AID 2546 | hit rate 3.5% among 310,000;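 note: Gal4-VP16 expression switched on by copper sulfate through the metallothionein promoter; potency is the fitted concentration of half-maximal effect; nearly all actives have a fitted effect of over 50% in size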
Six1-Eya2 blk = inhibitors of human Six1/Eya2 interaction; Q15475+O00167; AlphaScreen GST-Six1/His-Eya2 binding, biochemical; stronger effect = lower value; activity change, % (no concentration beside the values); hit rate 0.56% among 360,000; AID 651725; in the data active = activity change below about -65%; inconclusive = mostly about -30% to -63%
Target sequence (O00167 whole entry, looked up): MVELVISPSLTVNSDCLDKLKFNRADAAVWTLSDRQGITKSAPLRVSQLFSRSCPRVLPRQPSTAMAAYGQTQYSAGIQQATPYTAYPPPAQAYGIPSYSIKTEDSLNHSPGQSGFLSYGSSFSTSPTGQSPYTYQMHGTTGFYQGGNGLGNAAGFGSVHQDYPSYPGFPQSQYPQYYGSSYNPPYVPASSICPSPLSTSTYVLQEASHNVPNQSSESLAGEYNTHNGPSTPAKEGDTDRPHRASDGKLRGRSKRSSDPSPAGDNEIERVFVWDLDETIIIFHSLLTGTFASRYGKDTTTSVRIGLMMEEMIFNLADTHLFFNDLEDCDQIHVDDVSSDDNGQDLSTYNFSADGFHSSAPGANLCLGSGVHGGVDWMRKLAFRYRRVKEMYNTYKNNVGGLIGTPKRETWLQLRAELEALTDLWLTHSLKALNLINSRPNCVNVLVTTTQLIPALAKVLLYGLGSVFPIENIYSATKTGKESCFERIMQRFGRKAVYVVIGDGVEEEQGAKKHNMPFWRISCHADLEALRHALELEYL
Target sequence (Q15475 whole entry, looked up): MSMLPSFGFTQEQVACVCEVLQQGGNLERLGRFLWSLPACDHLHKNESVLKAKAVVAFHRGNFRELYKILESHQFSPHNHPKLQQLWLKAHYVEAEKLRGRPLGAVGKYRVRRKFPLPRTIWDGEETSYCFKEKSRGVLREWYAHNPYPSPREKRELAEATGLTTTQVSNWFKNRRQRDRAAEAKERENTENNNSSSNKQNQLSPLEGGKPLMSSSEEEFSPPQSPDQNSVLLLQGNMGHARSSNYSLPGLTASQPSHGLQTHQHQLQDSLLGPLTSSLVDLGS
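Homogeneous AlphaScreen proximity assay pairing GST-Six1 with His-tagged Eya2 (added as 5X mix: 250 nM and 500 nM) in 50 mM Tris pH 8.0, 300 mM NaCl, 1 mM TCEP. Glutathione donor and nickel acceptor beads; 1 h, 37 °C, dark.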
PKM2 activator = increases activity of human pyruvate kinase M2. purified PKM2, Kinase-Glo ATP luminescence, activation; response scale: 0% is enzyme alone, no compound. P14618. AID 1631. Potency, µM (doses to about 57.5 µM), without a hit: top-dose activation, most hits filed as activators. hit rate 0.34% among 260,000; note: potency is the fitted concentration of half-maximal effect; nearly all actives have a fitted effect of over 55% in size
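ATP formation by purified human PK-M2, quantified via coupled luciferase luminescence after 1 h at room temperature with 0.1 mM ADP and 0.5 mM PEP final.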
RORg inh = blocks mouse ROR gamma transcriptional activity | Drosophila S2 Gal4-RORgamma UAS-luciferase reporter, 20 h | Potency, µM (titrated, usually from 53.6 µM), without a hit: top-dose activity change, negative = inhibition, usual class: inhibitors | hit rate 5.4% among 310,000; note: potency is the fitted concentration of half-maximal effect; nearly all actives have a fitted effect of over 60% in size
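Luciferase reporter read in Schneider cells carrying Gal4-RORγ (mouse) and UAS-Photinus luciferase; cells given compound 1 h before 700 uM copper sulfate induction, then incubated 20 h at ambient temperature.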
CtBP-E1A blk = inhibitors of CtBP/E1A interaction | AlphaScreen GST-E1A/His-CtBP binding, 1536-well; stronger effect = lower value | activity change, % (concentration not given with the values) | hit rate 0.49% among 340,000; in the data active = activity change below about -65%; inconclusive = mostly about -30% to -63%
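GST-E1A and His-tagged CtBP (125 nM each as 5X stock) were preincubated with pin-transferred compound for 2 h at 37 °C in the dark, then glutathione donor and nickel acceptor beads were added for 1 h before AlphaScreen reading.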
Starred values were filed as active, the others as inactive. This is a sample that favours compounds with a hit; in the whole collection about 5.6% have one here. Unless noted, calls come from the whole dose curve; as a rule, active = well fitted curve in the direction sought with a large enough effect; inconclusive = small, poorly fitted or top-dose-only effect, or another doubt; inactive = no such curve, though single readings can be large; an effect the other way counts as inactive or inconclusive. % is set by controls: 0 for no effect and ±100 for the full control effect.

`CC1CC(C)CN(CCCn2c(=S)[nH]c3ccccc3c2=O)C1` (stereo unspecified) gave VP16 counter inconclusive, Six1-Eya2 blk -17.3, PKM2 activator -5.3%, RORg inh inconclusive and CtBP-E1A blk -6.7.
`CCOC(=O)c1c(C)[nH]c(C(=O)N/N=C\c2ccccc2O)c1C` gave VP16 counter 1.41µM*, Six1-Eya2 blk -65.5*, PKM2 activator -5.2%, RORg inh 1.58µM* and CtBP-E1A blk -8.0.
`Fc1cc2nccnc2cc1N1CCSCC1` gave VP16 counter 9.5%, Six1-Eya2 blk 4.8, PKM2 activator 1.1%, RORg inh 11.2% and CtBP-E1A blk -0.2.
For Cc1ccc(C2=NN(CC(=O)O)C(=O)CC2)cc1 the results were VP16 counter 17.6%, Six1-Eya2 blk 5.5, RORg inh 34.5% and CtBP-E1A blk 6.6.
`S=C(Nc1ccccc1Oc1ccccc1)NC1CCCC1` gave VP16 counter 7.08µM*, Six1-Eya2 blk -1.6, PKM2 activator -3.4% and RORg inh 3.16µM*.
COc1ccc(C(=O)NC(=S)Nc2ccc(N3CCCC3)cc2)cc1 was read as VP16 counter 7.08µM*, Six1-Eya2 blk -20.0, PKM2 activator -3.8%, RORg inh 2µM* and CtBP-E1A blk -13.5.
`O=C(NCc1cccnc1)OC1CC2CC1[C@H]1CCCCN1C2=O` (stereo partly specified) gave Six1-Eya2 blk 9.6 and CtBP-E1A blk -15.0.
`O=C(NCCc1cccc(Cl)c1)c1ccc(OC2CCN(Cc3ccccn3)CC2)cc1` gave VP16 counter -19.0%, Six1-Eya2 blk -7.3, PKM2 activator 0.5%, RORg inh 17.8µM* and CtBP-E1A blk 0.0.
`CN(C)c1ccc2nc3ccc(=O)cc-3sc2c1` gave Six1-Eya2 blk inconclusive and CtBP-E1A blk 0.0.
For Cc1cc(=S)[nH]c2c(C)cccc12 the results were VP16 counter inconclusive, Six1-Eya2 blk -5.5, PKM2 activator 3.8%, RORg inh 11.2µM* and CtBP-E1A blk -4.1.
For COc1ccc(OC)c2c1sc(=NC(=O)C(C)C)n2C the results were VP16 counter 20µM*, Six1-Eya2 blk 4.1, PKM2 activator 4.1%, RORg inh 0.2% and CtBP-E1A blk -3.9.
For Cc1ccc(/C=C/C2=Cc3c(sc(NC(=O)CSc4n[nH]c(N)n4)c3C#N)C(C)(C)C2)o1 the results were VP16 counter -2.7%, PKM2 activator 4.47µM* and RORg inh 24.0%.
For C=CCOc1ccc(-c2n[nH]c(=S)o2)cc1 the results were VP16 counter -21.9%, Six1-Eya2 blk 1.0, PKM2 activator -25.1%, RORg inh 11.2µM* and CtBP-E1A blk 2.6.
Screening Cc1cc(Cl)ccc1OCC(=O)Nc1ccccc1N1CCOCC1 returned VP16 counter -9.5%, Six1-Eya2 blk 10.2, PKM2 activator -2.4%, RORg inh inconclusive and CtBP-E1A blk 6.0.
`CC(=O)Nc1c(NC(=O)CC#N)[nH]c2c(c1=O)c(=O)n(C)c(=O)n2C` gave VP16 counter -8.9%, Six1-Eya2 blk 6.6, PKM2 activator 3.0%, RORg inh -2.5% and CtBP-E1A blk -8.9.
`COc1ccc(NC(=S)NNC(=O)CNc2ccc(Cl)cc2)cc1` gave VP16 counter 7.94µM*, Six1-Eya2 blk -4.2, PKM2 activator -1.7%, RORg inh 5.62µM* and CtBP-E1A blk -5.9.
For Cc1ccc2ccc3ccc(C)nc3c2n1 the results were VP16 counter 0.562µM*, Six1-Eya2 blk -3.4, PKM2 activator 0.4%, RORg inh 0.251µM* and CtBP-E1A blk -3.1.
For O=C(Nc1c2c(nn1-c1ccc([N+](=O)[O-])cc1)CS(=O)(=O)C2)c1ccco1 the results were VP16 counter inconclusive, Six1-Eya2 blk 0.4, RORg inh -4.9% and CtBP-E1A blk 2.4.
COc1ccc(-n2c(=S)[nH]c3cc(C(=O)O)ccc3c2=O)cc1 was read as VP16 counter 0.3%, Six1-Eya2 blk -4.5, PKM2 activator 1.1%, RORg inh 2.2% and CtBP-E1A blk 5.0.
C=CCn1c(CCc2cc(C(C)(C)C)c(O)c(C(C)(C)C)c2)n[nH]c1=S was read as VP16 counter 7.94µM*, Six1-Eya2 blk 4.0, PKM2 activator -8.7%, RORg inh 2.51µM* and CtBP-E1A blk 3.3.
`CC(OC(=O)c1ccncc1)C(=O)Nc1cccc(Cl)c1` (stereo unspecified) gave VP16 counter 1.5%, Six1-Eya2 blk -2.4, PKM2 activator 1.9%, RORg inh -2.2% and CtBP-E1A blk -2.6.
For Cc1c(OC(C)C(=O)NCc2ccncc2)ccc2c3c(c(=O)oc12)CCCC3 (stereo unspecified) the results were VP16 counter inconclusive, Six1-Eya2 blk -5.8, RORg inh 29.7% and CtBP-E1A blk -17.3.
Screening Cn1c(SCC(=O)NC2CC2)nnc1-c1cccs1 returned VP16 counter 17.8µM*, Six1-Eya2 blk -10.8, PKM2 activator 1.3%, RORg inh inconclusive and CtBP-E1A blk -14.8.
Screening CCOC(=O)C1(Cc2ccccc2)CCCN(C(=O)COc2ccccc2OC)C1 (stereo unspecified) returned Six1-Eya2 blk -5.5 and CtBP-E1A blk -4.8.
Cc1ccc(N=Nc2ccc(O)c3ncccc23)cc1C was read as VP16 counter 0.501µM*, Six1-Eya2 blk -18.2, PKM2 activator 2.8%, RORg inh 0.141µM* and CtBP-E1A blk -5.3.
O=C(CCl)N(C1CCCC1)C1CCS(=O)(=O)C1 (stereo unspecified) was read as VP16 counter 15.8µM*, Six1-Eya2 blk -1.5, PKM2 activator 0.8%, RORg inh inconclusive and CtBP-E1A blk -10.0.
CSCC[C@H]1COC[C@@H](Cc2ccccc2)N1c1ccccc1 was read as Six1-Eya2 blk -13.5 and CtBP-E1A blk 2.3.
For COc1cc(C(=O)NC(=S)Nc2ccc(Cl)c(C(=O)O)c2)cc(OC)c1OC the results were VP16 counter -6.0%, Six1-Eya2 blk -2.9, PKM2 activator -0.6%, RORg inh -5.4% and CtBP-E1A blk -0.1.
For N#Cc1cc2c(nc1SCc1ccc(Cl)cc1)CCCC2 the results were VP16 counter 14.2%, Six1-Eya2 blk 5.7, PKM2 activator 2.9%, RORg inh inconclusive and CtBP-E1A blk 28.8.
`O=C(N/N=C/C1C(c2ccccc2)C1(Cl)Cl)c1cccc(Cl)c1` (stereo unspecified) gave VP16 counter 4.47µM*, Six1-Eya2 blk 8.5, PKM2 activator 5.4%, RORg inh 2.82µM* and CtBP-E1A blk 22.9.
Screening Cc1ccc(CN2CC(C(=O)NCCC3=CCCCC3)CC2=O)cc1 (stereo unspecified) returned Six1-Eya2 blk 16.3 and CtBP-E1A blk -1.7.
